# PubChem BioAssay (Tox21)
# Records with an inconclusive call do not appear. Active and inactive are the calls of the source. Calls follow the shape of the dose curve; as a rule, active = well fitted cell-killing curve with a large enough effect in the repeat runs; inconclusive = weak or mixed curves, or effect the other way; inactive = flat fitted curve, though single readings scatter.
# Test: qHTS assay to identify small molecule antagonists of the estrogen receptor alpha (ER-alpha) signaling pathway using the BG1 cell line in the presence of 0.1 nM 17-beta-estradiol - cell viability counter screen (AID 1259241); also: nearly all actives have a fitted effect of over 40% in size
# Settings: VM7Luc4E2 (BG1) viability, CellTiter-Fluor protease, 22 h, 0.1 nM estradiol agonist added; series mostly up to 92.4 µM; activity change, negative = cytotoxicity: at the top concentration
# How it was run: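 Following 5 days in phenol red-free medium with charcoal-stripped serum, VM7Luc4E2 cells received test compounds alongside 0.1 nM 17beta-estradiol (final) at 37C for 22 hr. Live cells were then quantified via protease-substrate fluorescence.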
# % is scaled to controls: 0 for no effect and ±100 for the full control effect; potency is read from the fitted curve at half-maximal effect.
SMILES,"activity change, negative = cytotoxicity",Potency
CCCCCCOC(=O)C(C)C,-18.6% (inactive),–
C[C@@H]1C[C@H]2[C@@H]3CCC4=CC(=O)C=C[C@]4(C)[C@@]3(F)[C@@H](O)C[C@]2(C)[C@H]1C(=O)CO,1.95% [at 42.5 µM] (inactive),–
CC(C)(C)C(=O)O,7.25% (inactive),–
CC(C)C(OC(=O)c1ccccc1)C(C)(C)COC(=O)c1ccccc1 (stereo not drawn),1.54% (inactive),–
CCCCCCOC(=O)CCCCCCCC(=O)OCCCCCC,2.65% (inactive),–
NC(=O)Cn1c(=O)cc(CCN2CCN(c3nccc4sccc34)CC2)c2ccc(F)cc21,-24.8% (inactive),–
O=C(c1ccc(O)cc1)c1ccc(Cl)cc1,-20.8% (inactive),–
C[C@@H]1C[C@H]2[C@@H]3CCC4=CC(=O)C=C[C@]4(C)[C@@]3(F)[C@@H](O)C[C@]2(C)[C@@]1(O)C(=O)CO,1.49% (inactive),–
O=C(N[C@@H](c1ccccc1)[C@@H]1CCCCN1)c1cccc(C(F)(F)F)c1Cl,-25.5% (inactive),–
CC[C@H](NC(=O)c1cc(F)ccc1NS(=O)(=O)c1cccc2cccnc12)c1ccccc1,-19.3% (inactive),–
CO[C@H]1O[C@H](CO)[C@@H](O)[C@H](O)[C@H]1O,7.81% (inactive),–
CC1C2CC(CC2C2CCCC(O)C2)C1(C)C (stereo not drawn),-1.47% (inactive),–
CCOC(=O)N1CCC(n2c(=O)[nH]c3cc(Cl)ccc32)CC1,-24.5% [at 42.5 µM] (inactive),–
O=C(CCCN1CCN(c2ccc(F)cc2)CC1)NC1c2ccccc2CSc2ccccc21 (stereo not drawn),-18.6% [at 42.5 µM] (inactive),–
Cc1cnc(C)c(C)n1,2.76% (inactive),–
CO[C@H]1C=CO[C@@]2(C)Oc3c(C)c(O)c4c(O)c(c5c(c4c3C2=O)=NC2(CCN(CC(C)C)CC2)N=5)NC(=O)/C(C)=C\C=C/[C@H](C)[C@H](O)[C@@H](C)[C@@H](O)[C@@H](C)[C@H](OC(C)=O)[C@@H]1C,–,47.5 µM (active)

SMILES,"activity change, negative = cytotoxicity",Potency
O=C(N/N=C/c1ccc([N+](=O)[O-])o1)c1ccc(O)cc1,–,26.6 µM (active)
CCC(=O)Oc1ccc(/C(CC)=C(\CC)c2ccc(OC(=O)CC)cc2)cc1,4.5% (inactive),–
[O]=[Bi],-2.05% [at 8.39 µM] (inactive),–
CCCCCCCC/C=C\CCCCCCCC(=O)OC(CO)CO,2.02% (inactive),–
C[C@]12CCC(=O)C=C1C=C[C@@H]1[C@@H]2CC[C@@]2(C)[C@H]1CC[C@@]21CCC(=O)O1,-4.61% [at 42.5 µM] (inactive),–
CNCCCC1c2ccccc2C=Cc2ccccc21,-0.725% [at 42.5 µM] (inactive),–
Cc1cc(S(=O)(=O)O)ccc1N=Nc1c(O)ccc2ccccc12,–,34.4 µM (active)
CCC(Cc1ccccc1)(C(=O)c1ccc(N2CCOCC2)cc1)N(C)C (stereo not drawn),-17.7% (inactive),–
CC1=C(/C=C/C(C)=C\C=C\C(C)=C\C(=O)O)C(C)(C)CCC1,-23.5% (inactive),–
C=CC(=O)NCOCC(C)C,-1.22% (inactive),–
COc1cc2c(N3CCN(C(=O)Nc4ccc(OC(C)C)cc4)CC3)ncnc2cc1OCCCN1CCCCC1,-23.7% [at 42.5 µM] (inactive),–
C=CC(C)(C)CC(=O)OC,-2.05% (inactive),–
CC1(C)C(=O)N(Br)C(=O)N1Cl,2.03% (inactive),–
CCNC(=O)N1CCN(CCCC(c2ccc(F)cc2)c2ccc(F)cc2)CC1,–,26.6 µM (active)
O=S(=O)(c1ccccc1)c1ccc(Cl)cc1,-5.32% (inactive),–
CC(=N\O)/C(C)=N/O,-4.77% (inactive),–

# Test: qHTS assay to identify small molecule antagonists of the androgen receptor (AR) signaling pathway using the MDA cell line in the presence of 0.5 nM R1881 - cell viability counter screen (AID 1259242); also: nearly all actives have a fitted effect of over 45% in size
# Settings: MDA-kb2 viability, CellTiter-Fluor protease fluorescence, 16 h; series mostly up to 92.4 µM; viability change, negative = cytotoxic: at the top concentration
# How it was run: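 MDA-kb2 cells (human breast carcinoma, stably carrying MMTV-luciferase reporter) were exposed to compounds with 0.5 nM R1881 (final) for 16 hr at 37C, 0% CO2; viability then read as live-cell protease fluorescence (CellTiter-Fluor, 30 min) in the same wells.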
SMILES,"viability change, negative = cytotoxic",Potency
CCCCCCOC(=O)C(C)C,3.07% (inactive),–
C[C@@H]1C[C@H]2[C@@H]3CCC4=CC(=O)C=C[C@]4(C)[C@@]3(F)[C@@H](O)C[C@]2(C)[C@H]1C(=O)CO,6.46% [at 42.5 µM] (inactive),–
CC(C)(C)C(=O)O,4.21% (inactive),–
CC(C)C(OC(=O)c1ccccc1)C(C)(C)COC(=O)c1ccccc1 (stereo not drawn),-0.214% (inactive),–
CCCCCCOC(=O)CCCCCCCC(=O)OCCCCCC,1.21% (inactive),–
NC(=O)Cn1c(=O)cc(CCN2CCN(c3nccc4sccc34)CC2)c2ccc(F)cc21,-8.61% (inactive),–
O=C(c1ccc(O)cc1)c1ccc(Cl)cc1,-12.9% (inactive),–
C[C@@H]1C[C@H]2[C@@H]3CCC4=CC(=O)C=C[C@]4(C)[C@@]3(F)[C@@H](O)C[C@]2(C)[C@@]1(O)C(=O)CO,2.26% (inactive),–
CC(C)(C)CC(C)(C)c1ccc(OCCO)cc1,–,48.3 µM (active)
CC[C@H](NC(=O)c1cc(F)ccc1NS(=O)(=O)c1cccc2cccnc12)c1ccccc1,-10.5% (inactive),–
Cc1ccc(Nc2nccc(N(C)c3ccc4c(C)n(C)nc4c3)n2)cc1S(N)(=O)=O,-4.99% [at 42.5 µM] (inactive),–
CO[C@H]1O[C@H](CO)[C@@H](O)[C@H](O)[C@H]1O,4.21% (inactive),–
C=CCOC(=O)/C=C\C(=O)OCC=C,-4.21% (inactive),–
CC1(C)C2=CCCC(C)(C)[C@]23CC[C@H]1C3,-2.35% (inactive),–
CC1C2CC(CC2C2CCCC(O)C2)C1(C)C (stereo not drawn),-5.47% (inactive),–
C=CC(=C)CCCC(C)(C)OC(C)=O,0.545% (inactive),–

SMILES,"viability change, negative = cytotoxic",Potency
Cc1cnc(C)c(C)n1,-6.05% (inactive),–
OC(CCCN1CCCCC1)(c1ccccc1)c1ccccc1,-1.5% [at 42.5 µM] (inactive),–
CCC(=O)Oc1ccc(/C(CC)=C(\CC)c2ccc(OC(=O)CC)cc2)cc1,-12.7% (inactive),–
[O]=[Bi],1.95% [at 8.39 µM] (inactive),–
Cc1cc2nc3ccc(=[N+](C)C)cc-3sc2cc1N,–,2.66 µM (active)
CCc1cccc(N(C)C(N)=Nc2cccc3ccccc23)c1,-1.23% [at 42.5 µM] (inactive),–
CCCCCCCC/C=C\CCCCCCCC(=O)OC(CO)CO,-0.598% (inactive),–
C[C@]12CCC(=O)C=C1C=C[C@@H]1[C@@H]2CC[C@@]2(C)[C@H]1CC[C@@]21CCC(=O)O1,0.741% [at 42.5 µM] (inactive),–
Cc1cc(S(=O)(=O)O)ccc1N=Nc1c(O)ccc2ccccc12,–,48.6 µM (active)
CC1=C(/C=C/C(C)=C\C=C\C(C)=C\C(=O)O)C(C)(C)CCC1,-15.2% (inactive),–
C=CC(=O)NCOCC(C)C,-0.707% (inactive),–
C=CC(C)(C)CC(=O)OC,-12.8% (inactive),–
CC1(C)C(=O)N(Br)C(=O)N1Cl,7.54% (inactive),–
O=S(=O)(c1ccccc1)c1ccc(Cl)cc1,-5.34% (inactive),–
CC(=N\O)/C(C)=N/O,-6.19% (inactive),–
